Data published in PubChem BioAssay AID449762 (Southern Research Specialized Biocontainment Screening …, 2010).
The whole screen tested about 330,000 compounds, of which about 1,900 (0.58%) were called active. Inconclusive results (about 4%) are left out. Only a sample is shown. Entries with a potency or affinity are not part of this list. Unmarked numbers belong to inactive results. No stated cut-off is given here; in the data, inconclusive means inhibition above about 70% without an active follow-up result; inactive means below that.

Test: M. tuberculosis growth inhibition, HTS (AID 449762);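 further: bacterial growth assessed after seven days of incubation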
Conditions: M. tuberculosis H37Rv growth inhibition, 7H9 media; at 25 µM; hits give high values
`CCC(CO)Oc1cc(NC(=O)c2ccc(N)cc2)c2ncn(C(C)C)c2c1` (stereo not drawn) gave an inhibition of 4.76%.
In the case of `COc1ccc(-c2[nH]ncc2-c2ccc(Cl)cc2)c(O)c1`, the inhibition is reported as 41.7%.
Work on `CCOc1ccc(-c2[nH]ncc2-c2ccccc2)c(O)c1` yielded an inhibition of 9.38%.
For `O=[N+]([O-])c1ccc(COc2ccc(-c3[nH]ncc3-c3ccccc3)c(O)c2)cc1`, the inhibition was -2.72%.
For `COc1ccc(-c2cn[nH]c2-c2ccc(OCc3ccc([N+](=O)[O-])cc3)cc2O)cc1`, the inhibition was 8.94%.
Work on `Cc1cc(N2C(=O)C3CC=CCC3C2=O)cc(C)c1Br` (stereo not drawn) yielded an inhibition of 4.22%.
With `CC(=NNC(=O)c1ccc(NS(=O)(=O)c2ccc(Br)cc2)cc1)c1cccnc1` the inhibition was 9.29%.
Compound `CC(C)Cc1nc2sc3c(=O)[nH]cnc3c2c2c1CCCC2` has an inhibition of 1.08%.
Work on `CCN(CC)C(=O)CNC(=S)N(CCCN1CCOCC1)Cc1cccs1` yielded an inhibition of 1.2%.
With `CCc1cc(-c2[nH]ncc2-c2ccc([N+](=O)[O-])cc2)c(O)cc1OC` the inhibition was 1.64%.
`CCCCn1c(NC(=S)Nc2ccccc2)nc2ccccc21` gave an inhibition of 2.6%.
Work on `CCCn1c(NC(=S)Nc2ccccc2)nc2ccccc21` yielded an inhibition of 2.43%.
In the case of `CSc1nc2ccsc2c(=O)n1-c1ccccn1`, the inhibition is reported as -2.21%.
For `CCn1c(C)nc2cc(C(=O)OCCC(F)(F)F)ccc21`, the inhibition was -1.06%.
`CCn1c(C)nc2cc(C(=O)OC)ccc21` showed an inhibition of -7.44%.
For `COc1ccccc1C(=O)NC(CCSC)C(=O)OCC(=O)N1CCCC1=O` (stereo not drawn), the inhibition was -5.17%.
Work on `COc1ccc(-c2c(C#Cc3ccsc3)c3cc(-c4ccc5cc[nH]c5c4)ccc3n2C)cc1` yielded an inhibition of -6.96%.
Work on `CN(C)CCN(Cc1ccccc1)C(=O)[C@H](Cc1ccccc1)N1C(=O)c2ccccc2C1=O` yielded an inhibition of -1.93%.
`COc1ccc(NC(=O)CSc2nc(SC)ns2)c(OC)c1` gave an inhibition of 4.38%.
`CSc1nsc(SCC(=O)Nc2ccccc2C(N)=O)n1` gave an inhibition of 2.11%.
`O=C(O)c1cccc(N2C(=O)/C(=C/c3ccc([N+](=O)[O-])cc3)C=C2c2ccccc2)c1` showed an inhibition of 7.59%.
`O=C1/C(=C/c2ccc([N+](=O)[O-])cc2)C=C(c2ccccc2)N1c1ccccc1` showed an inhibition of 10.5%.
Work on `COc1ccc(-n2c(SCC(=O)N3CCc4ccccc43)nnc2-c2c[nH]c3ccccc23)cc1` yielded an inhibition of 7.85%.
Compound `COc1ccccc1N(CC(=O)NC(C)(C)C)C(=O)CCC(=O)Nc1nccs1` has an inhibition of -0.5%.
In the case of `CC1(CCc2ccccc2)NC(=O)N(CC(=O)Nc2ccc(S(N)(=O)=O)cc2)C1=O` (stereo not drawn), the inhibition is reported as 0.35%.
For `NC[C@H](Cc1ccccc1)NCCCCC1CCCCC1`, the inhibition was -8.88%.
Work on `CNC[C@@H](C)NC[C@@H](Cc1ccccc1)NCCc1ccccc1` yielded an inhibition of 1.77%.
With `COc1cccc(NC(=O)COC(=O)c2ccccc2SCC(=O)N2CCCC2)c1` the inhibition was 5.04%.
In the case of `Cc1cc(=O)[nH]c(Nc2cccc(Cl)c2C)n1`, the inhibition is reported as 1.14%.
Compound `O=C(NS(=O)(=O)c1ccccc1Cl)c1ccc[nH]1` has an inhibition of 2.54%.
For `CCOc1ccc(C(C)NC(=O)Cc2ccccc2)cc1OCC` (stereo not drawn), the inhibition was -8.29%.
For `OCCNc1nc(N2CCN(Cc3ccccc3)CC2)nc2ccccc12`, the inhibition was 5.92%.
`OCCN1CCN(c2nc(NCc3ccco3)c3ccccc3n2)CC1` gave an inhibition of -0.19%.
`CCc1cccc(CC)c1NC(=O)CSc1nc2ccc(N3C(=O)C4C(C3=O)[C@H]3C=C[C@@H]4C3)cc2s1` (stereo partly drawn) showed an inhibition of -9.69%.
Compound `CCc1cccc(CC)c1NC(=O)CSc1nc2ccc(N3C(=O)C4C5C=CC(C5)C4C3=O)cc2s1` (stereo not drawn) has an inhibition of -11%.
`COc1cc(C(=O)Nc2cccc(S(=O)(=O)NCc3ccco3)c2)cc(OC)c1OC` gave an inhibition of 0.68%.
Compound `COc1ccc(CCC(C)NC(=O)CCc2ccccc2)c(OC)c1` (stereo not drawn) has an inhibition of 4.05%.
`COc1cc(/C=N/NC(=O)c2csc3c2CCCC3)ccc1OCCN1CCOCC1` showed an inhibition of -0.72%.
For `COc1cc(/C=N/NC(=O)c2cc3ccccc3cc2O)ccc1OCCN1CCCCC1`, the inhibition was 9.28%.
In the case of `COc1ccccc1CNC(=O)CN1CCN(S(=O)(=O)c2cccs2)CC1`, the inhibition is reported as -5.5%.
For `CSCCC(NS(=O)(=O)c1ccc(Cl)cc1)C(=O)OCC(=O)NC1CCCCC1` (stereo not drawn), the inhibition was 1.43%.
Compound `COc1ccc(NC2=NC(C)(C)CS2)cc1` has an inhibition of -0.92%.
Work on `Cc1ccc(C(=O)CCNc2ccc(Br)cc2)o1` yielded an inhibition of -5.24%.
For `Cc1ccc(C(=O)CNc2ccc(Br)cc2)cc1`, the inhibition was 2.6%.
Compound `CC12CCC(C(=O)Nc3cccc4ccccc34)(C1Br)C2(C)C` (stereo not drawn) has an inhibition of 5.17%.
For `CCCCOc1ccc(-c2nc(SCC(N)=O)n[nH]2)cc1`, the inhibition was 48.6%.
`CCOc1ccc(-c2cnc(SCC(N)=O)nc2N)cc1` showed an inhibition of 62.7%.
For `CCC1(c2ccc(F)cc2)NC(=O)N(CC(=O)N2c3ccccc3NC(=O)C2(C)C)C1=O` (stereo not drawn), the inhibition was 1.45%.
In the case of `CCOc1ccc(-n2c(Cc3ccccc3)nnc2SCc2c(C)noc2C)cc1`, the inhibition is reported as -5.75%.
Work on `COc1cc(-c2nc3ccc4ccccc4c3c3c2CCC3)ccc1O` yielded an inhibition of -4%.
For `Oc1ccc(-c2nc3ccc4ccccc4c3c3c2CCC3)cc1O`, the inhibition was -2.27%.
With `Cc1ccccc1NC(=O)CN1C(=O)NC2(CCc3ccccc32)C1=O` (stereo not drawn) the inhibition was 8.44%.
`Clc1ccc2c(NNc3ccccc3Cl)ccnc2c1` showed an inhibition of 64.1%.
Work on `CC/C(=N\Nc1ccnc2cc(Cl)ccc12)c1ccc(O)cc1` yielded an inhibition of 9.75%.
Work on `Oc1ccc(Nc2ccnc3cc(Cl)ccc23)cc1` yielded an inhibition of 7.94%.
With `C/C(=N/Nc1ccnc2cc(Cl)ccc12)c1ccc(N)cc1` the inhibition was -2.9%.
Work on `COc1ccc(OC2C(=O)N(Cc3ccc(F)cc3)C2c2cc(OC)c(OC)c(OC)c2)cc1` (stereo not drawn) yielded an inhibition of 20.5%.
Work on `COc1ccc(S(=O)(=O)Cc2ccc(C(=O)NC3CCC(C)CC3)o2)cc1` (stereo not drawn) yielded an inhibition of 1.75%.
With `Cc1ccc(C(=O)CSc2nnc3n2CCCCC3)s1` the inhibition was -7.99%.
For `COCCCNC(=O)Nc1ccc2c(c1)N(C)C(=O)CS2`, the inhibition was 1.24%.
Work on `O=C(CN(CCc1ccccc1)C(=O)CNS(=O)(=O)c1ccc(F)cc1)NCc1ccco1` yielded an inhibition of 1.92%.
For `CCCCN1CCNC[C@@H]1c1ccccc1`, the inhibition was -9.81%.
`CCOC1OC(=O)C(Cl)=C1Nc1cc(C)ccc1C` (stereo not drawn) gave an inhibition of -3.33%.
With `CCOC1OC(=O)C(Cl)=C1Nc1ccc(C)cc1C` (stereo not drawn) the inhibition was 9.67%.
`Cc1ccc(NC(=O)C2CCN(C(=O)[C@@H]3Cc4ccccc4CN3)CC2)cc1` showed an inhibition of 9.95%.
In the case of `O=C(COC(=O)c1cc2ccccc2oc1=O)Nc1cccc(S(=O)(=O)N2CCCCCC2)c1`, the inhibition is reported as -4.32%.
For `CCOC(=O)Cc1csc(NC(=O)CSc2nnnn2-c2ccc(F)cc2)n1`, the inhibition was -5.86%.
Compound `CCOC(=O)c1sc(NC(=O)CN2C(=O)NC3(CC(C)CC(C)(C)C3)C2=O)c(C(=O)OCC)c1C` (stereo not drawn) has an inhibition of 5.68%.
In the case of `CCc1nnc(NC(=O)CN2C(=O)NC3(CC(C)CC(C)(C)C3)C2=O)s1` (stereo not drawn), the inhibition is reported as -0.6%.
In the case of `CSCC[C@H](NC(=O)c1cccc(S(=O)(=O)N2CCN(C)CC2)c1)c1nc2ccccc2[nH]1`, the inhibition is reported as -7.51%.
`CC(C(=O)Nc1ccc2c(c1)OCCO2)n1nnc(-c2ccccc2)n1` (stereo not drawn) showed an inhibition of 0.15%.
Compound `Cc1nc(C)c(CCNC(=O)c2ccccc2Br)s1` has an inhibition of -5.7%.
In the case of `O=C(NCCc1ccccc1)C(=O)NN=C1CCCC1`, the inhibition is reported as -3.67%.
Compound `CC1CCCC/C1=N\NC(=S)Nc1ccccc1` (stereo not drawn) has an inhibition of 0.51%.
Compound `S=C(NC1CCCCC1)N1CCN(Cc2ccccc2)CC1` has an inhibition of -15.7%.
In the case of `O=C(CC(=O)NN=C1CCCC1)NCCc1ccccc1`, the inhibition is reported as 4.48%.
Work on `Cc1ccc(NC(=S)N/N=C2\CCCCC2C)cc1` (stereo not drawn) yielded an inhibition of 5.06%.
`S=C(Nc1ccccc1)NC1CCN(Cc2ccccc2)CC1` showed an inhibition of -9.83%.
Compound `Cc1cccc(C)c1NC(=S)NCCc1ccccn1` has an inhibition of 3.14%.
Compound `CC1(C)C[C@H](O)[C@@]23C[C@@H](OC2=O)[C@]2(C)C(=CCC4[C@@]5(C)CC[C@H](O)C(C)(C)C5CC[C@]42C)[C@@H]3C1` (stereo partly drawn) has an inhibition of 3.65%.
`CCOC(=O)c1cc(CC)sc1NC(=O)COC(=O)C1CCC1` gave an inhibition of -15.8%.
`Cc1cccc(C)c1NC(=O)CN1N=NC2C(=O)N(c3cccc(Cl)c3)C(=O)C21` (stereo not drawn) showed an inhibition of 2.55%.
For `CN(C)S(=O)(=O)c1cccc(NC(=O)CSc2nc3ccccc3[nH]2)c1`, the inhibition was -2.08%.
In the case of `O=C(Nc1nnc(C2CC2)s1)c1cncc(Br)c1`, the inhibition is reported as 5.39%.
With `COc1ccc(CNC(=O)C(=O)NCCC2CCCCN2S(=O)(=O)c2cccs2)cc1` (stereo not drawn) the inhibition was 5.17%.
For `COc1ccc(CCNC(=O)C(=O)NCC2OCCN2S(=O)(=O)c2ccc(C)cc2)cc1OC` (stereo not drawn), the inhibition was -6.63%.
Work on `Cc1ccc(NC(=O)N2CCCC2C(=O)NCC2CCCCC2)cc1` (stereo not drawn) yielded an inhibition of 5.67%.
`Clc1ccc(Cl)c(-c2ccc(/C=N/c3ncn[nH]3)o2)c1` gave an inhibition of 8.33%.
In the case of `Cc1cc(C(=O)N/N=C/c2ccc(-c3ccc(C)c(Cl)c3)o2)n[nH]1`, the inhibition is reported as 42.8%.
In the case of `Cc1ccc(/C=N/n2c(COc3ccccc3)n[nH]c2=S)cc1`, the inhibition is reported as 6.13%.
For `O=C(COC(=O)CCc1c[nH]c2ccccc12)Nc1ccc([N+](=O)[O-])cc1`, the inhibition was 2.33%.
`Cc1ccc(NC(=O)COC(=O)Cc2c[nH]c3ccccc23)cc1C` showed an inhibition of -4.13%.
`COc1cc(/C=C/C(=O)OCC(=O)NCCC2=CCCCC2)cc(OC)c1OC` showed an inhibition of 2.02%.
